# Screens deposited in PubChem BioAssay by National Center for Advancing Translational Sciences (NCATS).
# HCMV inh = human cytomegalovirus inhibition. HFF cells, HCMV-luciferase reporter, 72 h; hits give low values. 410,000 compounds, 4.5% hits. activity change, negative = inhibition, % at 57.5 µM; in the data active = activity change below about -60%; inconclusive = no clear call, values can overlap the other calls; inactive = above about -39%; also: % is scaled to controls: 0 for no effect and ±100 for the full control effect
#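 Inhibition of viral replication was scored as loss of reporter luminescence in HFFs infected with HCMV-luciferase (MOI 1 PFU/cell) for 72 h; compounds tested at 2 doses, normalized to buffer and Salinomycin controls.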
# Pf growth 48h = inhibits P. falciparum growth in the first generation, 48 h | P. falciparum luciferase growth in erythrocytes, 48 h | Potency, µM (top dose mostly 28.7 µM), for the others: at the top dose activity change, negative = inhibition, hits mostly inhibitors | 310,000 compounds, 5.9% hits; also: potency is read from the fitted curve at half-maximal effect; % is scaled to controls: 0 for no effect and ±100 for the full control effect
#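 A one-generation exposure of luciferase-tagged malaria parasites in RPMI 1640/Albumax erythrocyte culture, 37 C and 5% CO2. Inhibition is inferred from decreased luminescence after adding detection reagent.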
# Pf growth 96h = P. falciparum growth inhibition at 96 hours | P. falciparum luciferase reporter growth, 96 h | Potency, µM (top dose mostly 28.7 µM), inactives show top-dose activity change, negative = inhibition, hits mostly inhibitors | 320,000 compounds, 6.9% hits; also: potency is read from the fitted curve at half-maximal effect; % is scaled to controls: 0 for no effect and ±100 for the full control effect
#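 Readout is luminescence from an integrated firefly luciferase in P. falciparum. Red cells, 2% hematocrit and 0.05% parasitemia final, were cultured with compound through two parasite generations (96 hours) at 37 C, 5% CO2.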
# CHX counter = affects cycloheximide protein synthesis inhibition readout, counter-screen; cell reporter, cycloheximide protein synthesis inhibition counterscreen; max response, %; 300,000 compounds, 12% hits; AID 2314; in the data active = max response mostly above about 13%, no sharp cut-off; inactive = mostly below about 14%; also: read at 38.3 µM for the half of the compounds with a filed dose; 0% is about no effect
# Shiga inhibitor = Shiga toxin inhibition; Vero cells, Shiga toxin protein synthesis inhibition reporter; inhibition, % at 38.7 µM; 290,000 compounds, 9.2% hits; AID 2315; in the data active = inhibition mostly above about 28%, no sharp cut-off; inactive = mostly below about 43%; also: 0% is about no effect
# Active calls of the source: *; ? = inconclusive; nt = no result shown; [ ] = remark or other dose. An excerpt weighted towards active compounds, which were near 20% of everything screened. Unless noted, calls follow the shape of the dose curve; as a rule, active = well fitted inhibition curve with a large enough effect; inconclusive = small, poorly fitted or top-dose-only effect, or another doubt; inactive = no such curve, though single readings can be large or run the other way.
SMILES,HCMV inh,Pf growth 48h,Pf growth 96h,CHX counter,Shiga inhibitor
COc1ccc(N(CC(=O)Nc2ccc3c(c2)OCCO3)S(=O)(=O)c2c(C)noc2C)cc1,-24,?,-8%,11*,37
CN(C)S(=O)(=O)c1cccc(COC(=O)CNC(=O)c2ccc(Br)o2)c1,-6,48%,31%,nt,nt
O=C(CSc1nnc(-c2ccncc2)n1CC1CCCO1)Nc1nccs1 (stereo not drawn),-9,-12%,?,-2,14
NC(=O)c1ccsc1NC(=O)c1ccc(S(=O)(=O)N2CCCc3ccccc32)cc1,-71*,?,10µM*,3,7
C#CCOCCOCCOCCNc1nc(N2CCN(C(=O)CCCCCCCCCCNC(=O)[C@H]([C@@H](C)CC)n3cc(CCCCN=C(N)N)nn3)CC2)nc(N2CCN(C(=O)CCCCCCCCCCNC(=O)[C@H](CCCCN)n3cc(C)nn3)CC2)n1,nt,3.7µM*,4.7µM*,nt,nt
COc1cc(O)c(C(CCN2CCN(c3ccccc3)CC2)c2cc(OC)c(OC)c(OC)c2)c(OC)c1 (stereo not drawn),18,1.3µM*,0.93µM*,4,6
COc1ccc(CNC(=O)Cc2ccc(NC(=O)C3=C(C)OCCS3)cc2)cc1,76,100%,?,19*,56*
COc1ccc(CN(CC2CCC(C(=O)O)CC2)C(=S)Nc2ccccc2OC)cc1 (stereo not drawn),-11,?,49%,-3,14
CCc1nc(C#N)c(N2CCOCC2)o1,-5,0%,9%,-2,-12
Cc1coc2cc3oc(=O)c(CCC(=O)NCCCn4ccnc4)c(C)c3cc12,0,-12%,10µM*,-1,7
CC(=O)c1ccc(N2CCN(C(=O)Nc3ccc(F)cc3)CC2)cc1,nt,-24%,-13%,21*,42
O=C(Nc1ccc2c(c1)OCO2)c1c(Cl)nc2sccn12,15,113%,156%,25*,103*
O=C(Nc1cc(S(=O)(=O)N2CCCCC2)ccc1N1CCOCC1)c1ccc(F)cc1,1,?,?,nt,nt
O=C(C[n+]1ccccc1)Nc1nc2ccccc2s1,-10,18%,-11%,21*,29
O=C(NC(C(=O)c1ccccc1)N1CCCCC1)c1ccccc1 (stereo not drawn),94,40%,8%,33*,72*
CNC(=O)c1cnc2sc(N3CCCCCC3)nn2c1=O,47,nt,nt,nt,nt
COc1ccc(C(=O)Nc2ccc(C(F)(F)F)n(C)c2=O)cc1,107,95%,121%,19*,58*
Cc1nc2ccc(NC(=O)c3ccc(Cl)s3)cc2s1,-15,nt,35%,15,77*
Cc1ccc(NC(=O)COC(=O)c2ccccc2Nc2ccccc2)cc1,-35,1%,-22%,4,13
Nc1nc(CSc2ncccn2)nc(Nc2ccccc2)n1,41,196%,nt,62*,139*
O=C(COC(=O)Cc1ccc(Br)cc1)NCc1ccccc1,17,nt,nt,nt,nt
O=S(=O)(c1ccccc1)N1CCN(c2nc(-c3cccs3)nc3ccccc23)CC1,nt,-15%,?,-2,-7
C/C(=N\NC(=O)CCC(=O)NCc1ccccc1)c1ccc([N+](=O)[O-])cc1,15,nt,nt,nt,nt
O=C(CN1C(=O)c2ccccc2S1(=O)=O)NCc1ccccc1Cl,42,6%,-1%,-2,-12
Cc1cccc(Oc2coc3cc(O)ccc3c2=O)c1,7,60%,21%,31*,49*
SMILES,HCMV inh,Pf growth 48h,Pf growth 96h,CHX counter,Shiga inhibitor
Cc1ccc(OCc2cc(C(=O)N3CCN(CC(=O)NC(C)C)CC3)no2)cn1,22,5%,45%,-2,-10
CC(NC(=O)c1cnccn1)c1ccc(S(N)(=O)=O)cc1 (stereo not drawn),0,-2%,-34%,1,-9
CCCCCCCCOC(=O)c1ccccc1C(=O)OCCCCCCCC,nt,-9%,-8%,nt,nt
COc1ccc(C(=O)NC(Cc2ccccc2)c2ccc3c(c2)OCCCO3)cc1 (stereo not drawn),16,?,nt,16,-4
COc1ccccc1CCNC(=O)C(=O)NCC1OCCCN1S(=O)(=O)c1ccc(F)cc1C (stereo not drawn),-75*,-28%,?,-2,-4
CCN(C(=O)c1cc2cccc(OC)c2oc1=O)c1ccccc1,-15,-7%,-26%,53*,168*
COc1ccccc1C(=O)COC(=O)CN1C(=O)NC2(CCCC2)C1=O,-28,-7%,30%,nt,nt
CN(C)S(=O)(=O)c1cccc(NC(=O)c2cc3ccccc3o2)c1,29,64%,nt,57*,54
CCC(C)c1ccc(NC(=S)NCc2ccccc2OC)cc1 (stereo not drawn),?,?,?,8,39
O=C(NCCc1ccccc1)C1CCCN1S(=O)(=O)c1ccc(F)cc1 (stereo not drawn),-22,nt,nt,nt,nt
COCCNC(=O)c1ccc(S(=O)(=O)N2CCCc3ccccc32)cc1,-21,5%,3%,29*,74*
CC(C)C[C@H]1CN([C@@H](Cc2ccc(O)cc2)CN2CCC[C@@H]2CN2C(=O)C(=O)NC[C@@H]2Cc2ccccc2)C(=O)C(=O)N1CC1CCCCCC1,-65*,nt,nt,nt,nt
COc1ccccc1CN1CC(C(=O)N(C)CCc2ccccn2)CCC1=O (stereo not drawn),10,nt,nt,nt,nt
Cc1ccc(Nc2nc(N)c3ccccc3n2)cc1Cl,305,?,-1%,43*,nt
Cc1cc(Cl)c(S(=O)(=O)NC2CCCC2)cc1OCC(=O)NC1CCCCC1,-90*,nt,?,-5,-7
O=C(NCC(=O)N1CCCC1)c1cccs1,99,35%,nt,17*,26*
Cc1ccc(C)c(OCc2cc(C(=O)N3CCOCC3)no2)c1,1,37%,?,49*,58*
Cc1ccc(NCc2ccccc2F)cc1,67,-1%,1%,9,29*
CCOC(=O)C1CC2CC(C1)CN(C(=O)C1CCCCC1)C2 (stereo not drawn),7,1%,?,8,-14
Cc1ccc(Nc2ccc(N3CCN(c4ccc([N+](=O)[O-])cc4)CC3)nn2)cc1,-21,-9%,?,-7,-1
CCOc1cc(NC(=O)C2CC2)c(OCC)cc1NC(=O)c1cccc(F)c1,-31,1%,-7%,-4,-13
CC(C)NC(=S)N(CCc1ccncc1)C(C)C,15,-4%,1.3µM*,0,-3
COc1ccc2c(c1)[nH]c1c(=O)n(/N=C/c3ccc(OC)c(COc4ccccn4)c3)cnc12,45,25%,14%,6,67*
CN1C[C@@H]2C[C@@H](C3=Cc4cc(Cl)ccc4OC3)N3CCC[C@@]23C1=O,-35,-25%,5%,-2,-10
O=C(/C=C/c1ccc(I)cc1)c1ccc(B(O)O)cc1,nt,nt,nt,29*,16*
CCCCCC(=O)N/N=C(\C)c1ccc(NC(=O)c2ccco2)cc1,9,47%,118%,30*,81*
COc1ccc(/C=N/NC(=O)c2cc(C)on2)c2ccccc12,-24,-1%,5%,-1,-17
CCSc1nnc(NC(=O)CCNS(=O)(=O)c2cc(Br)cnc2N)s1,24,?,9.3µM*,-1,-1
